The results in this text go back to PubChem BioAssay AID504843 (Broad Institute, 2011).

Molecules are shown by their SMILES. Hit rate of the full screen: of about 1,200 compounds, about 360 (30%) were called active. The rule behind the calls is not given here. A selection follows. Entries that show only a call come without a potency. Potency and affinity values are given separately.

A short description of the experiment: antibacterial activity by ATP level – BacTiter-Glo luminescence, cherry-picked samples, counter-screen, dose response (AID 504843).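 Note: growth measured after 8 h incubation at 30 °C.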 The following applies: bacterial growth; series mostly up to 15 µM. (The purpose of a counterscreen is to sort out artefacts and off-target activity.)
Turning to `CC1(C)C2CCC1(C)C(NC(=O)/C=C/c1ccccc1)C2` (centres undefined), the compound was called inactive.

Regarding `O=c1oc2ccccc2c(N2CCC(c3ccccc3)CC2)c1[N+](=O)[O-]`, the result was inactive.

For the compound `Cc1ccccc1N/N=C/c1ccc(C#N)cc1`, the result was inactive.

For `Cc1ccc(-c2nn(-c3ccccc3)cc2CC(=S)N2CCOCC2)cc1`, the compound was classed as inactive.

Regarding `O=C(CSc1nnc(-c2ccccc2)n1C1CCCCC1)N1CCCC1`, the call was inactive.

In the case of `Cc1cccc(-n2c(SCC(=O)NC3CCCC3)nnc2-c2ccoc2C)c1`, the compound was classed as inactive.

With `Cc1ccc(C2CC(c3ccccc3)n3ncnc3N2)cc1` (centres undefined), the compound was classed as inactive.

Turning to `CCn1c(C)cc(/C=C2/NC(=O)N(Cc3ccccc3F)C2=O)c1C`, the result was inactive.

As for `CC(=O)Nc1cccc(Oc2nc(C(F)(F)F)nc3ccccc23)c1`, the call was inactive.

`COc1cccc(NC(=O)c2ccc3c(SCC(=O)O)c4c(nc3c2)CCCC4)c1`: the compound was called inactive.

`Cc1ccc(OCCOCCNC(C)(C)C)c([N+](=O)[O-])c1`: the result was inactive.

Turning to `N#Cc1ccccc1CSc1ccccn1`, the outcome was inactive.

Regarding `CC(CN1CCOCC1)(NS(=O)(=O)c1ccccc1)c1ccccc1` (centres undefined), the call was inactive.

Consider `O=C(CNC1CCCCC1)Nc1cc(S(=O)(=O)N2CCOCC2)ccc1Cl`, for which the compound was called inactive.

For `O=C(CNC1CCCCCC1)Nc1ccccc1N1CCCCC1`, the call was inactive.

On to `O=C(NCCOC(=O)c1cccs1)c1cccnc1`, for which the call was inactive.

For the compound `COc1ccc(OC)c(-n2c(SCC(=O)N3CCc4ccccc43)nc3c(c2=O)SCC3)c1`, the call was inactive.

Consider `Fc1cccc(NC(=S)NCCCN2CCOCC2)c1`, for which the compound was classed as inactive.

For `O=C(Cn1nc(C(=O)O)c2ccccc2c1=O)NCc1ccco1`, the outcome was inactive.

In the case of `O=C1CCCN1Cc1ccccc1`, the compound was called inactive.

On to `N#C/C(=C(/O)CN1CCN(c2ccccc2F)CC1)c1nc(-c2ccc(Cl)cc2)cs1`, for which the compound was called inactive.

With `C[C@@H]1CN([C@H](C)CO)C(=O)c2cc(NS(=O)(=O)c3cccs3)ccc2O[C@H]1CN(C)Cc1ccccc1`, the compound was called inactive.

For `COc1cc(/C=N/NC(=O)c2ccccn2)ccc1OC(=O)c1ccc(Br)cc1`, the outcome was inactive.

Consider `C(=N\Nc1ccccn1)/c1ccc(N2CCOCC2)cc1`, for which the compound was classed as inactive.

As to `Cn1c(Cn2c(=O)sc3ccccc32)nnc1SCc1ccccc1F`, the compound was classed as inactive.

In the case of `CCCCCCc1ccc(N2C[C@H](Cc3ccccc3)[C@@H](CC(=O)NCc3ccc(OC)cc3)C2=O)cc1`, the compound was called inactive.

Take `CCCC(=O)c1c[nH]c(C(=O)N2CCOCC2)c1`: the compound was called inactive.

In the case of `CCCNC(=O)COc1coc(CN2CCN(c3ccccc3F)CC2)cc1=O`, the compound was called inactive.

For the compound `CCCc1[nH]nc2c1C(c1ccc(OC(=O)c3ccco3)cc1)C(C#N)=C(N)O2` (centres undefined), the call was inactive.

Regarding `CC(=O)c1ccc([C@H]2C[C@@]34CN(C(=O)OC(C)(C)C)S(=O)(=O)[C@H]3C[C@H]2O4)cc1`, the outcome was inactive.

As for `CCOC(=O)CSc1nnc(CNC(=O)c2ccc([N+](=O)[O-])cc2)n1C`, the outcome was inactive.

For the compound `NC(=O)c1cc2ccc(O)cc2oc1=Nc1ccccc1`, the outcome was inactive.

Regarding `Cc1ccc(NCc2nnc3n2CCCCC3)c(C)c1`, the compound was classed as inactive.

Regarding `C[C@H](NS(=O)(=O)c1ccc(Cl)c(Cl)c1)C(=O)OCc1cc(=O)n2cc(Br)ccc2n1`, the compound was called inactive.

On to `Cc1ccc(NC(=S)NC(=O)c2ccc(F)cc2)cc1S(=O)(=O)Nc1ccccc1Cl`, for which the result was inactive.

As to `COc1ccc(NS(=O)(=O)c2cc(NC(=O)CCc3ccc(OC)c(OC)c3)ccc2N2CCOCC2)cc1`, the compound was classed as inactive.

With `CCOC(=O)c1c(NC(NC(C)=O)C(Cl)(Cl)Cl)sc(C(C)=O)c1C` (centres undefined), the outcome was inactive.

`OCc1ccnc2c(O)cccc12`: the call was inactive.

Consider `CCOC(=O)/C(C#N)=C/c1ccc(OCC(=O)Nc2ccccc2)c(OC)c1`, for which the compound was classed as inactive.
